The supplement of paper PMC10981050
Values joined by “and” are separate entries in the source; they are usually repeats but may differ in a detail not shown here. Equal entries are not always repeated. Structures can show the parent of a compound that is named as a salt.

Key:
Assay in all cases: cell viability relative to vehicle control; higher = less cytotoxic
Details in all cases: 10 µM
K562 = system: K562
How it was run: (§1)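 Four leukaemia lines, as CRISPR-edited mutant clones and isogenic wild-type clones, were tested against Selleck bioactive, kinase and epigenetic probe libraries after removal of identity-inconsistent compounds. Cells were exposed to a single 10 µM dose for 48 h, and CellTiter-Glo luminescence was then read. Viability was calculated relative to the on-plate vehicle control.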

MARIMO = system: MARIMO
How it was run: as §1

MOLM14 = system: MOLM14
How it was run: as §1

OCI-AML2 = system: OCI-AML2
How it was run: as §1

| Structure (SMILES) | cell viability (K562; SRSF2 genotype: SRSF2 P95H/wt) | cell viability (K562; SRSF2 genotype: SRSF2 wt/wt) | cell viability (MARIMO; SRSF2 genotype: SRSF2 P95H/wt) | cell viability (MARIMO; SRSF2 genotype: SRSF2 wt/wt) | cell viability (MOLM14; SRSF2 genotype: SRSF2 P95H/wt) | cell viability (MOLM14; SRSF2 genotype: SRSF2 wt/wt) | cell viability (OCI-AML2; SRSF2 genotype: P95H/wt) | cell viability (OCI-AML2; SRSF2 genotype: wt/wt) |
| --- | --- | --- | --- | --- | --- | --- | --- | --- |
| CC/C(=C(/c1ccc(/C=C/C(=O)O)cc1)c1ccc2[nH]ncc2c1)c1ccc(F)cc1Cl [Brilanestrant (GDC-0810, ARN-810)] | 100% and 106% | 96.2% | 102% | 95.1% | 86.8% | 92.3% | 96.9% | 102% |
| C[C@@H]1CC[C@@]2(OC1)O[C@H]1C[C@H]3[C@@H]4CC=C5C[C@@H](O[C@@H]6O[C@H](CO)[C@@H](O[C@@H]7O[C@@H](CO)[C@H](O)[C@H]7O)[C@H](O)[C@H]6O[C@@H]6O[C@@H](C)[C@H](O)[C@@H](O)[C@H]6O)CC[C@]5(C)[C@H]4CC[C@]3(C)[C@H]1[C@@H]2C [Polyphyllin I] | 0.33% | 0.31% | 0.37% | 0.67% | 0.32% | 0.29% | 0.21% | 0.36% |
| CCCCCCCC(=O)N[C@H](CN1CCCC1)[C@H](O)c1ccc2c(c1)OCCO2 [Eliglustat (Tartrate)] | 95.2% and 103% | 99.4% | 91.1% | 89.7% | 90% | 99.9% | 94% | 97.1% |
| O=C1C(N(CO)C(=O)NCO)N(CO)C(=O)N1CO (stereo unspecified) [Diazolidinyl urea] | 96.3% and 98.6% | 106% | 98.9% | 98.3% | 93.8% | 104% | 111% | 129% |
| O=C(NO)c1cccc(C(=O)NCCc2ccccc2)c1 | 91% and 97.1% | 101% | 91.9% | 86.8% | 89.6% | 94.3% | 90.7% | 93.3% |
| C[C@@H](O)[C@H]1C(=O)N2C(C(=O)O)=C(S[C@@H]3CN[C@H](C(=O)N(C)C)C3)[C@H](C)[C@H]12 [Meropenem] | 103% and 109% | 106% | 94.7% | 96.9% | 103% | 101% | 111% | 101% |
| CCCCCC1=C(C)CCC1=O [Dihydrojasmone] | 105% | 108% | 101% | 106% | 107% | 105% | 106% | 115% |
| C[n+]1cc2c3c(ccc2c2ccc4cc5c(cc4c21)OCO5)OCO3 [Sanguinarine chloride] | 0.68% and 0.46% | 0.74% | 0.3% | 0.38% | 0.25% | 0.34% | 0.31% | 0.29% |
| CN1CCc2c(c3ccccc3n2Cc2ccc(C(=O)NO)cc2)C1 [Tubastatin A hydrochloride] | 77.4% and 88.8% | 84.6% | 67% | 66.5% | 43.8% | 43.6% | 51.1% | 49.9% |
| COc1cc(C(=O)NC2CCCNC2)cc(OC)c1OC (stereo unspecified) [Troxipide] | 98.2% and 99.3% | 101% | 102% | 106% | 103% | 100% | 99.7% | 105% |
| C#C[C@]1(O)CC[C@H]2[C@@H]3CCC4=CC(=O)CC[C@@H]4[C@H]3CC[C@@]21C [Norethindrone (Norethisterone)] | 103% and 101% | 100% | 101% | 116% | 98.3% | 106% | 107% | 111% |
| CO[C@H]1/C=C/O[C@@]2(C)Oc3c(C)c(O)c4c(O)c(cc(O)c4c3C2=O)NC(=O)/C(C)=C\C=C\[C@H](C)[C@H](O)[C@@H](C)[C@@H](O)[C@@H](C)[C@H](OC(C)=O)[C@@H]1C [Rifamycin sodium salt] | 35.1% and 16.3% | 13% | 4.5% | 7.05% | 0.49% | 0.44% | 0.38% | 0.42% |
| Nc1ccc(S(=O)(=O)Nc2ncccn2)cc1 [Sulfadiazine] | 108% and 105% | 108% | 114% | 110% | 103% | 108% | 111% | 110% |
| NC(=O)N/N=C/c1ccc([N+](=O)[O-])o1 [Nitrofurazone (Nitrofural)] | 98.5% and 94.8% | 96.7% | 104% | 100% | 96.8% | 99.5% | 102% | 103% |
| CC(C)n1nc(-c2ccc(NC(=O)Nc3cc(C(F)(F)F)ccc3F)cc2)c2c(N)ncnc21 | 26.5% and 30.8% | 19% | 8.66% | 4.51% | 1.98% | 0.7% | 2.08% | 8.47% |
| O=C1NS(=O)(=O)c2ccccc21 [Saccharin] | 99% and 89.3% | 93.9% | 90.5% | 101% | 97.9% | 96.6% | 89.5% | 103% |
| C[C@@H](Nc1nc(N[C@H](C)C(F)(F)F)nc(-c2cccc(Cl)n2)n1)C(F)(F)F [Vorasidenib (AG-881)] | 91.3% and 90.9% | 84.7% | 88.3% | 105% | 89% | 85.3% | 104% | 98.3% |
| O=C(CCN1CCN(C(=O)OCc2cc(Cl)cc(Cl)c2)CC1)c1ccc2[nH]c(=O)oc2c1 | 88.6% and 96.5% | 94.5% | 87.2% | 106% | 83.1% | 98.8% | 88.2% | 109% |
| COc1ccc2cc1Oc1ccc(cc1)C[C@H]1c3cc(c(OC)cc3CCN1C)Oc1c(O)c(OC)cc3c1[C@H](C2)N(C)CC3 [Fangchinoline] | 5.78% and 5.22% | 5.07% | 12.1% | 1.57% | 0.48% | 0.53% | 0.4% | 0.56% |
| Nc1nc(CC(=O)Nc2ccc(CCNC[C@H](O)c3ccccc3)cc2)cs1 [Mirabegron (YM178)] | 102% and 111% | 107% | 103% | 114% | 101% | 103% | 110% | 93.1% |
| C=CC(=O)N1C[C@H](Nc2ncnc3[nH]ccc23)CC[C@@H]1C | 96.3% and 105% | 102% | 94.5% | 97.7% | 81.1% | 93.8% | 86.8% | 91.6% |
| CC(C)Cc1ccc(C(C)C(=O)O)cc1 (stereo unspecified) [Ibuprofen (Advil)] | 99.3% and 98.5% | 92.9% | 95.1% | 100% | 100% | 101% | 87.7% | 101% |
